PubChem BioAssay (Tox21)
Values joined by “and” are separate entries in the source; they are usually repeats but may differ in a detail not shown here. Equal values may be shown once. Records with an inconclusive call do not appear. A call without a number means that no potency is given here. Active and inactive are the calls of the source. Unless noted, calls follow the shape of the dose curve; as a rule, active = well fitted curve in the direction sought with a large enough effect in the repeat runs; inconclusive = weak or mixed curves; inactive = no such curve, though single readings can be large; an effect the other way counts as inactive or inconclusive.

Columns and labels:
[1] = target: Estrogen receptor beta (Homo sapiens) (UniProt Q92731); assay: qHTS assay to identify small molecule agonists of the estrogen receptor beta (ER-beta) signaling pathway (AID 1259377; active = well fitted activation curve with a large enough effect in the signal ratio in the repeat runs, not every such curve was filed as active; the % refers to the signal ratio)
Estrogen receptor beta (Homo sapiens), sequence (Q92731 whole entry, looked up): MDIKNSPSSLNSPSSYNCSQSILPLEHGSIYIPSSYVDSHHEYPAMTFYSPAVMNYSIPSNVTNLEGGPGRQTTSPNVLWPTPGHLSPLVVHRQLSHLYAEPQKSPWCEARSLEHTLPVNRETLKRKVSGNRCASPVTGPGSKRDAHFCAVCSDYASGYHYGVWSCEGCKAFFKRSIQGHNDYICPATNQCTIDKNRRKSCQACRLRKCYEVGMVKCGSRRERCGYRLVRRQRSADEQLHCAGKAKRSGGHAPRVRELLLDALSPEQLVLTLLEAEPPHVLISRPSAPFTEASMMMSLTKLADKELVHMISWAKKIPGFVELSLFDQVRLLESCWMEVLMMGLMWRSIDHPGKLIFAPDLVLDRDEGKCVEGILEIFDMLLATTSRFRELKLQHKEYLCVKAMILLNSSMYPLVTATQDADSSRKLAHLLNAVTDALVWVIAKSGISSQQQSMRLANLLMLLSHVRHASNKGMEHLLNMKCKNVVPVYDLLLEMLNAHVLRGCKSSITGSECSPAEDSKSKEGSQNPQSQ
Procedure, shortened: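 HEK293T ER-beta-UAS-bla; 2% charcoal-stripped FBS; cells pre-incubated 6 hr, compound 16 hr, 37C/5% CO2; LiveBLAzer B/G FRET substrate 2 h RT; fluorescence intensity read.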

[2] = target: Estrogen receptor beta (Homo sapiens) (UniProt Q92731); assay: qHTS assay to identify small molecule antagonists of the estrogen receptor beta (ER-beta) signaling pathway (AID 1259378; active = well fitted inhibition curve with a large enough effect in the signal ratio in the repeat runs, not every such curve was filed as active; the % refers to the signal ratio; also: potency is read from the fitted curve at half-maximal effect)
Procedure, shortened: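 ER-beta-UAS-bla HEK293T (GripTite) cells in 2% charcoal-stripped FBS medium were preincubated 6 hr at 37C, dosed with compound, then stimulated with 1 nM E2 (final) for 16 hr; beta-lactamase reporter read by B/G FRET fluorescence after 2 hr substrate loading.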

[3] = qHTS assay to identify small molecule agonists of the androgen receptor (AR) signaling pathway in the presence of an antagonist - cell viability counter screen (AID 1259379); also: nearly all actives have a fitted effect of over 25% in size; also: potency is read from the fitted curve at half-maximal effect
Procedure, shortened: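 MDA-kb2 human breast carcinoma cells (stable MMTV-luciferase, AR/GR responsive) were seeded 3,000 cells/well, pre-incubated 5 hr at 37C without CO2, then given 3.0uM nilutamide and compounds at 15 concentrations for 16 hr. Viability was read by CellTiter-Fluor fluorescence.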

[4] = qHTS assay to identify small molecule antagonists of the estrogen receptor beta (ER-beta) signaling pathway - cell viability counter screen (AID 1259382); also: nearly all actives have a fitted effect of over 55% in size; also: potency is read from the fitted curve at half-maximal effect
Procedure, shortened: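 ER-beta-UAS-bla HEK293T cells (2,000/well, 2% charcoal-stripped FBS) were pre-incubated 6 hr at 37C, then given compound plus 1nM final 17-beta-estradiol for 16 hr. Viability was read in the same wells by CellTiter-Glo luminescence after 30 min at room temperature.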

[5] = target: Estrogen receptor (Homo sapiens) (UniProt P03372); assay: qHTS assay to identify small molecule agonists of the estrogen receptor alpha (ER-alpha) signaling pathway in the presence of an antagonist (AID 1259383; calls by dose curve; also: nearly all actives have a fitted effect of over 15% in size; also: potency is read from the fitted curve at half-maximal effect; as to activation: top concentration of the series differs between compounds)
Estrogen receptor (Homo sapiens), sequence (P03372 whole entry, looked up): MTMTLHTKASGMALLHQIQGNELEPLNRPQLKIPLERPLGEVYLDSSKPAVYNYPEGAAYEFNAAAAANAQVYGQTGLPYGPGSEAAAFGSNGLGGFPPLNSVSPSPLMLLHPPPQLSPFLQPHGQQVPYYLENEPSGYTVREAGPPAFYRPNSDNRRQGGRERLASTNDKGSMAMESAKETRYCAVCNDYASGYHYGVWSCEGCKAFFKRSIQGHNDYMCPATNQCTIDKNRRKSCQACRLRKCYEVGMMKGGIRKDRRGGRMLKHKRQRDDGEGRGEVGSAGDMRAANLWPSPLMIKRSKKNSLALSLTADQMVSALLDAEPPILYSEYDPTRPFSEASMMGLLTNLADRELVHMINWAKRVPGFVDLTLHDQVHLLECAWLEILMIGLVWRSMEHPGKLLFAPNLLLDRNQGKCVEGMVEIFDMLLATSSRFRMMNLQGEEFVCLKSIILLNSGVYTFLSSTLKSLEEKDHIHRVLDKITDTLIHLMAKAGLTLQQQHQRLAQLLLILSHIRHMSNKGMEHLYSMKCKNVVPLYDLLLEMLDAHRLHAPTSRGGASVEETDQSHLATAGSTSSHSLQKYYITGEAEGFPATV
Procedure, shortened: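 VM7Luc4E2 cells (endogenous full-length ER-alpha, 4×ERE-luciferase) were precultured 5 days in phenol red-free medium with 10% charcoal-stripped FBS, given 10.0nM ICI-182,780 (final), then treated with compounds at 15 concentrations for 22hr at 37C; luminescence read with ONE-Glo.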

[6] = qHTS assay to identify small molecule agonists or antagonists of the thyroid stimulating hormone receptor (TSHR) signaling pathway - wild type cell line counter screen (AID 1259384; calls by dose curve)
Procedure, shortened: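 Wild-type HEK293 cells were plated 18 h at 37 C/5% CO2, pin-dosed with compound plus Ro20-1724 medium, held 30 min at room temperature, then given cAMP-d2 and anti-cAMP-cryptate; fluorescence was read after 1 h. Fifteen concentrations, triplicate.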

[7] = target: Thyrotropin receptor (Homo sapiens) (UniProt P16473); assay: qHTS assay to identify small molecule antagonists of the thyroid stimulating hormone receptor (TSHR) signaling pathway (AID 1259385; calls by dose curve; also: nearly all actives have a fitted effect of over 20% in size; also: potency is read from the fitted curve at half-maximal effect)
Thyrotropin receptor (Homo sapiens), sequence (P16473 whole entry, looked up): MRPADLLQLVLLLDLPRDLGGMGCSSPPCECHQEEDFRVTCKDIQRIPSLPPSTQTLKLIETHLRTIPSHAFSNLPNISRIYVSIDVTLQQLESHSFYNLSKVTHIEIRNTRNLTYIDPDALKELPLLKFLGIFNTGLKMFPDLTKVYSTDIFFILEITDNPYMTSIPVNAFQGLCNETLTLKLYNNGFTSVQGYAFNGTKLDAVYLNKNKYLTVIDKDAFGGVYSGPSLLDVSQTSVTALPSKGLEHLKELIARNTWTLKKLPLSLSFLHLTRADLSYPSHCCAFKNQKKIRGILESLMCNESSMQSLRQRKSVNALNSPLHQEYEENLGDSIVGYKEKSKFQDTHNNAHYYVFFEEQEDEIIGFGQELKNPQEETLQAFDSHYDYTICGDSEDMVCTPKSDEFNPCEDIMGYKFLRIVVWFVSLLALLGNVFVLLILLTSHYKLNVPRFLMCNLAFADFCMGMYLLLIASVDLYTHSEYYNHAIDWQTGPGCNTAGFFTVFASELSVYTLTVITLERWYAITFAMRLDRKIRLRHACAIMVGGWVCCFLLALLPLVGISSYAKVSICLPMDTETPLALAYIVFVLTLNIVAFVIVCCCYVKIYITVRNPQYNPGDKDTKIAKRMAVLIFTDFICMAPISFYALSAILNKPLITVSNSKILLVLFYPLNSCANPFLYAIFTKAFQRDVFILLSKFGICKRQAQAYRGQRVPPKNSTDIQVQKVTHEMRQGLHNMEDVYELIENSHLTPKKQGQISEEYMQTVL
Procedure, shortened: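 TSHR-HEK293 cells were plated and held 18 h at 37C/5% CO2, then given compound plus Ro20-1724 and stimulated with TSH at 1.5 ng/mL final. After 30 min at room temperature, cAMP was detected with cAMP-d2/anti-cAMP-cryptate (1 h) by fluorescence.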

[8] = qHTS assay to identify small molecule agonists of the estrogen receptor alpha (ER-alpha) signaling pathway in the presence of an antagonist - cell viability counter screen (AID 1259386);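 also: cells exposed to compounds for 22 h at 37 °C before the viability read; nearly all actives have a fitted effect of over 30% in size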; also: potency is read from the fitted curve at half-maximal effect
Procedure, shortened: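 VM7Luc4E2 cells (endogenous full-length ER-alpha, 4×ERE-luciferase) were held 5 days in phenol red-free medium with 10% charcoal-stripped FBS, plated, then given 10.0nM ICI-182,780 and compounds at 15 concentrations for 22hr at 37C; viability read by CellTiter-Fluor fluorescence.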

[9] = target: Progesterone receptor (Homo sapiens) (UniProt P06401); assay: qHTS assay to identify small molecule agonists of the progesterone receptor (PR) signaling pathway (AID 1346784; calls by dose curve; also: nearly all actives have a fitted effect of over 30% in size)
Progesterone receptor (Homo sapiens), sequence (P06401 whole entry, looked up): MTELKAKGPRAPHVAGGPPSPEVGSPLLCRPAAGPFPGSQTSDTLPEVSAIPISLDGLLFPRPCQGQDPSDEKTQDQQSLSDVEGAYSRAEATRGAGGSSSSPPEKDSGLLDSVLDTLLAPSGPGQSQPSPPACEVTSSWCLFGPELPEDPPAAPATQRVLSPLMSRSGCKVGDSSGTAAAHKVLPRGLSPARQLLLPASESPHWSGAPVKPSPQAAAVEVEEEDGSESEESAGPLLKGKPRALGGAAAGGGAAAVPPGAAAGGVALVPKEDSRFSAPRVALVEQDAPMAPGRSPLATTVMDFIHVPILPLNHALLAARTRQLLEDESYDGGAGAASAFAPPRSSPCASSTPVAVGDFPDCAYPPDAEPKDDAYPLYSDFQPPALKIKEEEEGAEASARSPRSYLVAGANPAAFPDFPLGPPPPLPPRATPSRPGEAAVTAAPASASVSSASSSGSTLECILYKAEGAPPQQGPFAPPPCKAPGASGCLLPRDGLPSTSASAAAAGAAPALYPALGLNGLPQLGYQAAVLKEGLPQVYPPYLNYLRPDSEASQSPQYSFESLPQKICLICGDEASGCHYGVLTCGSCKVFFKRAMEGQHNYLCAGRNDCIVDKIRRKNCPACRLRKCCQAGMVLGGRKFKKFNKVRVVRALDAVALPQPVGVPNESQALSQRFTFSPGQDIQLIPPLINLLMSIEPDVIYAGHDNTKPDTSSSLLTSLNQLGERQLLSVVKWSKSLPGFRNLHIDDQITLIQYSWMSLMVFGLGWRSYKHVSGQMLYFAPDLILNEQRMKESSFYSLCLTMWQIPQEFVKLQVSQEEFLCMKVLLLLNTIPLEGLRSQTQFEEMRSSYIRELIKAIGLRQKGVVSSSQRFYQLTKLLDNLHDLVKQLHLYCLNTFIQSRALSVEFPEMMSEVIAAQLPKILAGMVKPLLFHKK
Procedure, shortened: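 Beta-lactamase reporter read-out: after 16 hr compound treatment at 37C and a further 2 hr at room temperature with LiveBLAzer B/G FRET substrate, fluorescence was measured in PR-UAS-bla HEK 293T cells grown in 2% charcoal-stripped serum.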

[10] = target: Progesterone receptor (Homo sapiens) (UniProt P06401); assay: qHTS assay to identify small molecule antagonists of the progesterone receptor (PR) signaling pathway (AID 1346795; active = well fitted inhibition curve with a large enough effect in the signal ratio in the repeat runs, not every such curve was filed as active; the % refers to the signal ratio; also: potency is read from the fitted curve at half-maximal effect)
Procedure, shortened: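 Read-out is fluorescence from the LiveBLAzer B/G FRET substrate, cleaved by a UAS-controlled beta-lactamase in PR-UAS-bla HEK293T cells after 16 hr exposure to compound plus 1 nM promegestone (final), followed by 2 hr at room temperature.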

[11] = qHTS assay to identify small molecule antagonists of the TGF-beta/Smad signaling pathway - cell viability counter screen (AID 1346824); also: nearly all actives have a fitted effect of over 50% in size; also: potency is read from the fitted curve at half-maximal effect
Procedure, shortened: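 SBE-bla HEK 293T cells were plated overnight at 37 C, then given compounds in DMSO plus TGF-beta1 (added as 0.25 ng/mL solution) for 5 hr. After the bla read, CellTiter-Glo was added to the same wells and luminescence read after 30 min at room temperature.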

[12] = qHTS assay to identify small molecule agonists of the TGF-beta/Smad signaling pathway - cell viability counter screen (AID 1346829); also: top concentration of the series differs between compounds; nearly all actives have a fitted effect of over 45% in size
Procedure, shortened: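 CellTiter-Glo luminescence readout; SBE-bla HEK 293T cells, overnight plating, compound 5 hr at 37 C/5% CO2, then bla substrate 2 hr RT, then CellTiter-Glo 30 min RT.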

[13] = qHTS assay to identify small molecule agonists of the TGF-beta/Smad signaling pathway (AID 1346859; active = well fitted activation curve with a large enough effect in the signal ratio in the repeat runs, not every such curve was filed as active; the % refers to the signal ratio; also: series mostly up to about 77 µM)
Procedure, shortened: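 SBE-bla HEK 293T, 4,000 cells/well, plated o/n; cpd in DMSO, 5 hr, 37 C/5% CO2; B/G FRET substrate 2 hr RT; ex 405, em 460/530 nm.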

[14] = Human pregnane X receptor (PXR) small molecule agonists, qHTS cell viability counter screen (AID 1346977); also: nearly all actives have a fitted effect of over 50% in size; also: potency is read from the fitted curve at half-maximal effect
Procedure, shortened: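 PXR-Luc HepG2, 2,000 cells/well, 5% charcoal-stripped FBS; 5hr settle; cpd 24hr, 37C/5% CO2; CellTiter-Fluor at 23hr, read 1hr later (fluorescence).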

[15] = qHTS assay to identify small molecule antagonists of the progesterone receptor (PR) signaling pathway - cell viability counter screen (AID 1346798); also: nearly all actives have a fitted effect of over 50% in size; also: potency is read from the fitted curve at half-maximal effect
Procedure, shortened: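 HEK293T PR-UAS-bla, 2% charcoal-stripped FBS; 4 hr pre-plate; cpd + R5020, 16 h 37C; LiveBLAzer read first; then CellTiter-Glo 30 min RT, luminescence.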

[16] = target: Thyrotropin-releasing hormone receptor (Homo sapiens) (UniProt P34981); assay: qHTS assay to identify small molecule antagonists of the thyrotropin-releasing hormone receptor (TRHR) signaling pathway (AID 1346877; active = well fitted inhibition curve with a large enough effect in the repeat runs, not every such curve was filed as active; also: series mostly up to about 51 µM)
Thyrotropin-releasing hormone receptor (Homo sapiens), sequence (P34981 whole entry, looked up): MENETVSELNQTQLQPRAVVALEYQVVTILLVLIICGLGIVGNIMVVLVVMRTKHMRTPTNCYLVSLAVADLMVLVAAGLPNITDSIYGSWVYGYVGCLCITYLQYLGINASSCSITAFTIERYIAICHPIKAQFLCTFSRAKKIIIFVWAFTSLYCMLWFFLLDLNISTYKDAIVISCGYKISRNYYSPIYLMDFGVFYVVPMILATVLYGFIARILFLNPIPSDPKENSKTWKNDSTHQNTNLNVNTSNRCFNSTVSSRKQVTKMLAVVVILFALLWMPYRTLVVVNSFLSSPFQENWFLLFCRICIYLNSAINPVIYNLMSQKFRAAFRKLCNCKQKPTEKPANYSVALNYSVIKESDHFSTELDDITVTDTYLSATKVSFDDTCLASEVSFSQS
Procedure, shortened: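 TRHR-expressing HEK293 cells were seeded, cultured 18 h at 37 °C, then loaded with calcium dye for 2 h. Compounds were pre-incubated 5 min at room temperature before 1 nM TRH (final) was added, and kinetic fluorescence was recorded for 3 min.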

[17] = target: Thyrotropin-releasing hormone receptor (Homo sapiens) (UniProt P34981); assay: qHTS assay to identify small molecule agonists of the thyrotropin-releasing hormone receptor (TRHR) signaling pathway (AID 1346891; calls by dose curve; also: series mostly up to about 58 µM)
Procedure, shortened: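 Intracellular calcium rise, read as fluorescence every second for 3 min, served as the agonist signal in dye-loaded HEK293 cells expressing TRHR; each compound ran at 15 concentrations in triplicate.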

[18] = qHTS assay to identify small molecule agonists of the progesterone receptor (PR) signaling pathway - cell viability counter screen (AID 1346799; calls by dose curve; also: nearly all actives have a fitted effect of over 45% in size; also: potency is read from the fitted curve at half-maximal effect)
Procedure, shortened: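 Luminescence from CellTiter-Glo, added after the beta-lactamase FRET read in the same wells, gave cytotoxicity in PR-UAS-bla HEK293T cells treated with compounds for 16 hr at 37C.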

[19] = qHTS assay to identify small molecule agonists of the estrogen receptor beta (ER-beta) signaling pathway - cell viability counter screen (AID 1259380); also: nearly all actives have a fitted effect of over 30% in size; also: potency is read from the fitted curve at half-maximal effect
Procedure, shortened: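 ER-beta-UAS-bla HEK293T cells in medium with 2% charcoal-stripped FBS were preincubated 6 hr at 37C, dosed with compound in DMSO for 16 hr, then after the bla read, CellTiter-Glo was added for 30 min at room temperature; luminescence recorded.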

[20] = target: Androgen receptor (Homo sapiens) (UniProt P10275); assay: qHTS assay to identify small molecule agonists of the androgen receptor (AR) signaling pathway in the presence of an antagonist (AID 1259381; calls by dose curve; also: nearly all actives have a fitted effect of over 15% in size)
Androgen receptor (Homo sapiens), sequence (P10275 whole entry, looked up): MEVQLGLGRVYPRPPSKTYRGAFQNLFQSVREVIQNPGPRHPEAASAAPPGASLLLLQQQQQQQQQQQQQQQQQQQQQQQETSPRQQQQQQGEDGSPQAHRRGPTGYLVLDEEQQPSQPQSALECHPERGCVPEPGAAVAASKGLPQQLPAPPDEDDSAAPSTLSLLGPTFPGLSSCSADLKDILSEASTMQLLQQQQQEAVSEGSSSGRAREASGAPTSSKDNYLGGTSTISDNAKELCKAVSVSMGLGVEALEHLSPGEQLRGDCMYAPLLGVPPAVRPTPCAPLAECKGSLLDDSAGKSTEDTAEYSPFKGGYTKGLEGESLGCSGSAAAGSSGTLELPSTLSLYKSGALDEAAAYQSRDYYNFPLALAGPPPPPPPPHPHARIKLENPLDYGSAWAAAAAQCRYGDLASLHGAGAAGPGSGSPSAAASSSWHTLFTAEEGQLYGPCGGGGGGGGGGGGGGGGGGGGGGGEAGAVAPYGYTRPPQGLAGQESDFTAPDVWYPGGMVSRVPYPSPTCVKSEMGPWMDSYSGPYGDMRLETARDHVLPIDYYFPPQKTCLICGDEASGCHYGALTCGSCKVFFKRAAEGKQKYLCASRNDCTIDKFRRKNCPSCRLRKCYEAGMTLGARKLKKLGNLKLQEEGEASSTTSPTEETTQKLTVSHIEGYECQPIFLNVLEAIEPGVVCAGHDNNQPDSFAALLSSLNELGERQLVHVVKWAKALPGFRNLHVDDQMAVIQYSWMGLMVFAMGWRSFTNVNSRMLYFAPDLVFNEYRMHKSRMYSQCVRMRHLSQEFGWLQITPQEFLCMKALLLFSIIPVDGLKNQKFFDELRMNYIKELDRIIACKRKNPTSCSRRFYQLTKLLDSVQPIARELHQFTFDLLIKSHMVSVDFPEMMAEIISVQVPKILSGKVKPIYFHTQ
Procedure, shortened: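 MDA-kb2 human breast carcinoma cells carrying an MMTV-luciferase reporter (AR- and GR-responsive) were treated with compounds at 15 concentrations plus 3.0uM final nilutamide for 16hr at 37C without CO2; luminescence was read after ONE-Glo addition.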

SMILES | Potency [1] | Potency [2] | Potency [3] | Potency [4] | Potency [5] | outcome [6] | Potency [7] | Potency [8] | Potency [9] | Potency [10] | Potency [11] | Potency [12] | outcome [13] | Potency [14] | Potency [15] | Potency [16] | Potency [17] | Potency [18] | Potency [19] | Potency [20]
CCCN(CC)CC1COC2(CCC(C(C)(C)C)CC2)O1 (configuration not stated) | inactive | inactive | inactive | inactive | inactive | inactive | inactive | inactive | inactive | inactive | inactive | inactive | inactive | inactive |  |  |  |  |  | 
Clc1ccc(C(c2ccccc2Cl)C(Cl)(Cl)Cl)cc1 (configuration not stated) | inactive | 6.15 µM (active) and 8.02 µM (active) | inactive | inactive |  |  |  | inactive | inactive | 4.51 µM (active) | inactive | inactive | inactive | inactive | inactive | inactive | inactive |  |  | 
O=C1NCN(c2ccccc2)C12CCN(CC1COc3ccccc3O1)CC2 (configuration not stated) | inactive | inactive |  |  | inactive | inactive | inactive |  | inactive |  | inactive |  | inactive | inactive | inactive | inactive | inactive | inactive |  | 
O=CC(Br)(Br)Br | inactive | inactive | 30.5 µM (active) |  | inactive | inactive |  |  | inactive | inactive |  |  | inactive | 43.1 µM (active) | inactive |  |  | inactive | 21.6 µM (active) | 
CCCCCCCCCCCCCCC(Br)C(=O)O (configuration not stated) | inactive | inactive | inactive | inactive | inactive |  |  | inactive | inactive |  | inactive | inactive | inactive | inactive | inactive | inactive | inactive |  |  | 
CC(C)[C@H](C(=O)OC(C#N)c1cccc(Oc2ccccc2)c1)c1ccc(OC(F)F)cc1 (some centres not stated) | inactive | inactive | inactive | inactive |  | inactive | inactive | inactive | inactive |  | inactive | inactive | inactive | inactive |  | inactive | inactive |  | inactive | 
Cc1cc(C(F)(C(F)(F)F)C(F)(F)F)ccc1NC(=O)c1cccc(I)c1C(=O)NC(C)(C)CS(C)(=O)=O | inactive | inactive | inactive |  | inactive | inactive | inactive | inactive |  |  | inactive |  | inactive | inactive | inactive | inactive | inactive | inactive | 19.4 µM (active) | 
CN(C)CCc1c[nH]c2cccc(O)c12 | inactive | inactive | inactive | inactive |  |  |  | inactive | inactive |  | inactive | inactive | inactive |  |  |  |  |  | inactive | 
c1ccc(Nc2ccc3ccccc3c2)cc1 | inactive | 54.2 µM (active) and 48.6 µM (active) | inactive |  | 8.63 µM (active) | inactive | inactive | inactive | inactive | 17.2 µM (active) | inactive | inactive | inactive | inactive | inactive | inactive | inactive | inactive |  | 
Clc1ccc(C(Cl)(Cl)Cl)c(Cl)c1 | inactive | inactive | inactive |  |  | inactive |  | inactive |  |  | inactive | inactive | inactive | inactive | 48.9 µM (active) | inactive | inactive |  |  | 
CCCOCC(=Nc1ccc(Cl)cc1C(F)(F)F)n1ccnc1 | inactive | 17.2 µM (active) |  | 61.1 µM (active) |  | inactive | inactive |  |  |  | inactive | inactive | inactive | 61.1 µM (active) |  | inactive | inactive |  |  | 
CC(C)CCCCCOC(=O)c1ccccc1C(=O)OCCCCCC(C)C | inactive | inactive | inactive | inactive | inactive | inactive | inactive | inactive | inactive |  | inactive | inactive | inactive |  | inactive | inactive | inactive | inactive |  | 
CC1(c2ccc(Oc3ccccc3)cc2)OC(=O)N(Nc2ccccc2)C1=O (configuration not stated) | inactive | 10.9 µM (active) | 24.5 µM (active) | inactive | inactive | inactive |  | 30.8 µM (active) | inactive |  |  | inactive | inactive | 27.5 µM (active) |  | inactive | inactive |  |  | 
Oc1cc(Cl)c(Cl)c(Cl)c1 | inactive | 14.6 µM (active) |  |  | inactive | inactive | inactive |  |  | 13 µM (active) | inactive |  | inactive | 51.7 µM (active) | inactive | inactive | inactive |  | 25.9 µM (active) | inactive
OC(c1ccc(Cl)cc1)(c1ccc(Cl)cc1)C(Cl)(Cl)Cl | inactive | inactive |  | inactive | inactive | inactive | 68.6 µM (active) | inactive | inactive |  | inactive | inactive |  | inactive |  |  |  | inactive | inactive | 
CCCCCCCCCCCCCN1CC(C)OC(C)C1 (configuration not stated) | inactive | inactive | inactive | inactive | inactive | inactive | inactive | inactive | inactive |  | inactive | inactive | inactive | inactive | inactive | inactive | inactive | inactive |  | 
CCc1nn(C)c(C(=O)NCc2ccc(C(C)(C)C)cc2)c1Cl | inactive | 24.3 µM (active) | 0.306 µM (active) |  | inactive | inactive | 61.1 µM (active) |  |  |  | 0.389 µM (active) |  | inactive | 10.9 µM (active) |  | inactive | inactive | 54.5 µM (active) |  | 
